Screening data deposited in PubChem by several laboratories.
Mcl1 Bid PPI: Mcl-1/Bid binding inhibitors, primary screen, biochemical, TR-FRET, 1536-well | inhibition, % at 21.7 µM | 220,000 compounds, 0.97% hits | TR-FRET Mcl-1/Bid-Dy647 peptide binding | Induced myeloid leukemia cell differentiation protein Mcl-1 (Homo sapiens), Q07820;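 active = compounds that cut the binding signal by more than half at the single screening dose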;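 note: His-tagged Mcl-1 with europium anti-His antibody binding Bid BH3 peptide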
BCLXL inh: inhibitors of human Bcl-xL, primary screen, biochemical, fluorescence polarization, HTS; Bcl-2-like protein 1 (Homo sapiens), Q07817; 320,000 compounds, 0.7% hits; GST-Bcl-xL / FITC-Bim BH3 peptide fluorescence polarization; inhibition, % at 10.9 µM;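 active = inhibition above the mean of all tested compounds plus 3 SD, cutoff set per campaign, cut at about 30% in these data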;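 note: inhibitors lower millipolarization by displacing the labeled peptide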
MCL1 BIM primary: inhibitors of MCL1 binding to BIM-BH3, primary screen, biochemical, fluorescence polarization; 320,000 compounds, 0.68% hits; AID 2057, 2009; Induced myeloid leukemia cell differentiation protein Mcl-1 (Homo sapiens), Q07820; inhibition, % at 10.9 µM; GST-MCL1 / FITC-Bim-BH3 fluorescence polarization;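 active = inhibition above the mean inhibition of all tested compounds plus 3 SD, set per campaign, cut at about 40% in these data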;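 note: higher means more loss of mP so more displacement of Bim peptide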
Mcl1-Noxa inh: Mcl-1/Noxa binding inhibitors, primary screen, biochemical, TR-FRET, 1536-well. TR-FRET Mcl-1/Noxa peptide binding, 2 h. inhibition, % at 21.7 µM. 220,000 compounds, 1.5% hits. AID 1022, 2008;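 active = compounds that cut the protein-peptide binding signal by more than 50% relative to plate controls in a single-dose test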;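 note: His-tagged Mcl-1 with rhodamine Noxa BH3 peptide and terbium anti-His antibody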
Mcl-1 Bim block: inhibitors of Bim peptide binding to Mcl-1, primary screen, biochemical, bead-based flow cytometry, multiplex | Induced myeloid leukemia cell differentiation protein Mcl-1 (Homo sapiens), Q07820 | Bim peptide-Mcl-1 binding | inhibition, % at 10 µM | 190,000 compounds, 0.1% hits | AID 1009, 2008; in the data active = inhibition above about 40%
GLD-1 TGE inh: GLD-1/TGE RNA complex disruptors, primary screen, biochemical, fluorescence polarization | Female germline-specific tumor suppressor gld-1 (Caenorhabditis elegans), Q17339 | purified GLD-1 + fluorescein TGE RNA | inhibition, % at 5.96 µM | 320,000 compounds, 0.44% hits | AID 2280, 2010;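 active = percent inhibition above a per-plate cutoff, the plate mean of test compounds plus 3 SD, cut at about 30% in these data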
Target sequence (Q17339 whole entry, looked up): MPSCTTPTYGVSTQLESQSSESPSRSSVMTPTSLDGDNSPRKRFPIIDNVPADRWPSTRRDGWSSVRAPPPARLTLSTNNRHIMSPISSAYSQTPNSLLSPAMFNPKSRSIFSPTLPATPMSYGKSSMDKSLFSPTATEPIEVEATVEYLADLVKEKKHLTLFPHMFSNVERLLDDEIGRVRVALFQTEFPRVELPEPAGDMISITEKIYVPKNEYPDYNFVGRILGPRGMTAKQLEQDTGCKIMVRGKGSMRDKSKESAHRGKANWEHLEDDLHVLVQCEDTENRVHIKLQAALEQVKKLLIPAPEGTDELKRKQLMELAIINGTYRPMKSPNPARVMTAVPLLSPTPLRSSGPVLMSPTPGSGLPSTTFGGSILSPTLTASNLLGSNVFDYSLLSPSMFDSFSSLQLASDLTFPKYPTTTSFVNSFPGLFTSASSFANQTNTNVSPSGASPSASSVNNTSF
A number is an active result; 0 = inactive; - = no result given. Only some compounds are listed: those with a hit (about 2.3% of all), similar ones and a draw of the others.

SMILES | Mcl1 Bid PPI | BCLXL inh | MCL1 BIM primary | Mcl1-Noxa inh | Mcl-1 Bim block | GLD-1 TGE inh
CC(=O)Nc1ccc(S(=O)(=O)NCCC(=O)OCC(=O)NNC(=O)c2ccccc2)cc1 | - | 0 | 0 | - | - | 0
COc1ccc(-c2c(=O)n(OCc3ccccn3)c3ccccc3[n+]2[O-])cc1OC | 0 | 0 | 0 | 54 | 0 | 0
Cc1ccccc1OC1C(=O)N(CC2CCCO2)C1c1ccc2c(c1)OCO2 (centres undefined) | 0 | 100 | 0 | 0 | 0 | 0
Cn1c(NC(=O)c2ccccc2C(F)(F)F)cc(=O)n(C)c1=O | 0 | 0 | 0 | 0 | 0 | 162
Cc1ccc(Cn2c(=S)[nH]c3ccc(N4CCOCC4)cc3c2=O)o1 | 0 | 0 | 0 | 73 | 0 | 0
COC(=O)c1cccc(NC(=S)Nc2cccc(Cl)c2Cl)c1 | 98 | 0 | 0 | 0 | 0 | 0
CCCCn1c(-c2cccc(Br)c2)nc2cc3[nH]c(=O)c(C(C)C)nc3cc21 | - | 31 | 0 | - | - | 0
CC(C)c1ccc(NC(=O)CN2CCN(C(=O)C3CCCO3)CC2)cc1 (centres undefined) | - | 0 | 0 | - | - | 0
O=C(Nc1cc(-c2ccccc2)nn1-c1ccccc1)c1ccccc1F | - | 0 | 0 | - | - | 0
COC(=O)c1c(NC(=O)COC(=O)C2CCC2)sc(C)c1C | - | 0 | 0 | - | - | 0
CCCCC(=O)NC(=S)Nc1ccc(NC(=O)C(C)C)c(OC)c1 | 0 | 0 | 0 | 0 | 0 | 0
O=C(CCN1CCCCC1c1cccnc1)NCc1ccccc1 (centres undefined) | 0 | 0 | 0 | 0 | 0 | 0
OC(COCc1ccc2c(c1)OCO2)CN1CCN(Cc2ccccc2)CC1 (centres undefined) | 52 | 0 | 0 | 0 | 0 | 0
CCCCCCOC(=O)C(C#N)c1nc2ccccc2nc1N1CCN(C)CC1 (centres undefined) | 0 | 0 | 0 | 53 | 0 | 0
CC(/C=N/NC(=O)CSc1nnc(SCc2ccccc2)s1)=C\c1ccco1 | 0 | 0 | 0 | 51 | 0 | 0
Nc1ccccc1N=Nc1ccccc1N | - | 46 | 47 | - | - | 0
COc1ccc2cc3c(N)c(C(=O)NCc4ccco4)sc3nc2c1 | 0 | 0 | 0 | 63 | 0 | 0
CCn1cc(/C=C/c2cc[n+](C)cc2)c2ccccc21 | - | 40.7 | 0 | - | - | 65.7
CC1(C)CC(=O)/C(=C(\O)Cc2ccccc2)C(=NCCCCCC(=O)O)C1 | 0 | 0 | 0 | 0 | 0 | 0
CC(OC(=O)CC1Sc2ccccc2NC1=O)C(=O)NC1CCCC1 (centres undefined) | - | 0 | 0 | - | - | 0
O=C(c1cccc(Cl)c1)N1CCN(Cc2ccncc2)CC1 | 0 | - | - | 0 | 0 | -
Cc1ccc(OCC(O)CN2CCN(c3ccccn3)CC2)c(C)c1 (centres undefined) | 0 | 0 | 0 | 51 | 0 | 0
CCOC(=O)CN(C(=O)CSc1nnnn1C)c1ccccc1 | - | - | - | - | - | 0
O=C(CSc1nnc(CNC(=O)c2ccc(F)cc2)o1)NCC1CCCO1 (centres undefined) | - | 0 | 0 | - | - | 0
COC(=O)[C@]1(C)N[C@H](CN(C)C(C)=O)[C@@H]2C(=O)N(Cc3ccccc3)C(=O)[C@@H]21 | - | - | - | - | - | 0
CCOC(=O)C(=O)c1c(-c2ccc(C)cc2)nc2ccccn12 | 0 | 63 | 0 | 0 | 0 | 0
Cc1cc(C)n2nc(SCC(=O)N(CCC#N)c3ccccc3F)nc2n1 | - | 0 | 0 | - | - | 0
CN1C(C)(C)CC(NC(=O)c2ccco2)CC1(C)C | - | 0 | 0 | - | - | 0
O=C(Oc1ccc(C(=S)N2CCC(O)CC2)cc1)c1ccc(Cl)cc1 | 0 | 100 | 0 | 0 | 0 | 0
O=C(Nc1ccc(N2CCN(C(=O)c3ccccc3F)CC2)cc1)c1cncc(Br)c1 | - | 0 | 0 | - | - | 0
